Experiment [1] in a line: E. coli DRC41 culture turbidity changes, primary screen, E. coli filamentation inducer project, strain DRC41, OD650, 48 h (AID 1152).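 Further: E. coli MC1000 strain DRC41 lacking acrAB efflux pump and sulA.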 Particulars: E. coli DRC41 (acrAB sulA), higher = more signal, called active from +8 up or from −8 down.
The nature of experiment [2]: small-molecule binders of probe aLefty1, primary screen, biochemical, small-molecule microarray, 635/667 nm fluorescence (AID 1153).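 Further: score merges spot fluorescence with signal-to-noise ratio from the scanned slide images.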 Particulars: higher = more signal.
The nature of experiment [3]: PSAC antagonists in infected red cells, primary screen, cell-based, P. falciparum Indochina, OD700, 1 h (AID 1154). Particulars: P. falciparum Indochina infected RBC osmotic lysis, higher = more signal, called active from +8 up or from −8 down.
Experiment [4] in a line: PSAC antagonists in infected red cells, primary screen, cell-based, P. falciparum Indochina, OD700, 2 h (AID 1155).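 Further: lysis reports solute entry through the parasite surface anion channel PSAC; channel blockers reduce lysis of infected cells.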 Particulars: P. falciparum Indochina infected erythrocytes, osmotic lysis OD700; higher = more signal, called active from +8 up or from −8 down.
The nature of experiment [5]: osmotic lysis modulators in infected erythrocytes, primary screen, PSAC antagonist project, cell-based, P. falciparum Indochina, OD700, 3 h (AID 1156). Particulars: higher = more signal, called active from +8 up or from −8 down.
A short description of experiment [6]: PSAC antagonists in infected red cells, primary screen, cell-based, P. falciparum Indochina, OD700, 18 h (AID 1157). Particulars: P. falciparum Indochina infected erythrocytes, osmotic lysis OD700, 18 h; higher = more signal, called active from +8 up or from −8 down.
Experiment [7] in a line: modulators of S6 phosphorylation in cells, primary screen, cell-based, A549, cytoblot, luminescence, serum-stimulated (AID 1158).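 Further: serum-stimulated A549 lung adenocarcinoma cells; signal is phosphorylated S6 detected by cytoblot immunostaining with HRP secondary.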 Particulars: A549 phospho-S6 cytoblot, 5 h, higher = more signal.
Experiment [8] has as its target NADPH oxidase 2 (Homo sapiens) (UniProt P04839). The experiment in a line: NOX2-dependent H2O2 signal modulators, primary screen, NOX inhibitor project, cell-based, HEK293-NOX2, PMA-stimulated, Amplex Red fluorescence (AID 1159). Further: test concentration not given here. Particulars: 45 min, higher = more signal, called active from +8 up or from −8 down.
For experiment [9], the target named is NADPH oxidase 4 (Homo sapiens) (UniProt Q9NPH5). The experiment in a line: NOX4-dependent H2O2 signal modulators, primary screen, NOX inhibitor project, cell-based, HEK293-NOX4, tetracycline-induced, Amplex Red fluorescence (AID 1160). Particulars: 45 min, higher = more signal, called active from +8 up or from −8 down.
Chain of NADPH oxidase 4 (Homo sapiens) (Q9NPH5 whole entry, looked up): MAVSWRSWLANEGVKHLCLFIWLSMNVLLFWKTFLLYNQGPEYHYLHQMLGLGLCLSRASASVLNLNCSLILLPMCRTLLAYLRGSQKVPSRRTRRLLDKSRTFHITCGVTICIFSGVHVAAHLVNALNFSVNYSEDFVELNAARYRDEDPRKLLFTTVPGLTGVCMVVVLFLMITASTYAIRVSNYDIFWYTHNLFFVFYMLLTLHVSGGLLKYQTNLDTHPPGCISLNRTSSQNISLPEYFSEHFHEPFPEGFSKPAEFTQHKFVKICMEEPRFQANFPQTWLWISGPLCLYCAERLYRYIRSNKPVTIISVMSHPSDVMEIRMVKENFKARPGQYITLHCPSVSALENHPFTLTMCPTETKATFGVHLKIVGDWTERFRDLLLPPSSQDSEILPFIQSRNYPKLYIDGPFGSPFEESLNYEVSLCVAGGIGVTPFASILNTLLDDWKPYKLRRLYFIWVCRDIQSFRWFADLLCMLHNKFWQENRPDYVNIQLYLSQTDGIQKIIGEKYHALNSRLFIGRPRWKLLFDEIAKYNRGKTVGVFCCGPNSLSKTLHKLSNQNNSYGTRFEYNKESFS
In experiment [10] the target is NADPH oxidase 5 (Homo sapiens) (UniProt Q96PH1). Put plainly: NOX5-dependent H2O2 signal modulators, primary screen, NOX inhibitor project, cell-based, HEK293-NOX5, Amplex Red fluorescence (AID 1161). Particulars: HEK293-NOX5, ionomycin, 45 min, higher = more signal.
Chain of NADPH oxidase 5 (Homo sapiens) (Q96PH1 whole entry, looked up): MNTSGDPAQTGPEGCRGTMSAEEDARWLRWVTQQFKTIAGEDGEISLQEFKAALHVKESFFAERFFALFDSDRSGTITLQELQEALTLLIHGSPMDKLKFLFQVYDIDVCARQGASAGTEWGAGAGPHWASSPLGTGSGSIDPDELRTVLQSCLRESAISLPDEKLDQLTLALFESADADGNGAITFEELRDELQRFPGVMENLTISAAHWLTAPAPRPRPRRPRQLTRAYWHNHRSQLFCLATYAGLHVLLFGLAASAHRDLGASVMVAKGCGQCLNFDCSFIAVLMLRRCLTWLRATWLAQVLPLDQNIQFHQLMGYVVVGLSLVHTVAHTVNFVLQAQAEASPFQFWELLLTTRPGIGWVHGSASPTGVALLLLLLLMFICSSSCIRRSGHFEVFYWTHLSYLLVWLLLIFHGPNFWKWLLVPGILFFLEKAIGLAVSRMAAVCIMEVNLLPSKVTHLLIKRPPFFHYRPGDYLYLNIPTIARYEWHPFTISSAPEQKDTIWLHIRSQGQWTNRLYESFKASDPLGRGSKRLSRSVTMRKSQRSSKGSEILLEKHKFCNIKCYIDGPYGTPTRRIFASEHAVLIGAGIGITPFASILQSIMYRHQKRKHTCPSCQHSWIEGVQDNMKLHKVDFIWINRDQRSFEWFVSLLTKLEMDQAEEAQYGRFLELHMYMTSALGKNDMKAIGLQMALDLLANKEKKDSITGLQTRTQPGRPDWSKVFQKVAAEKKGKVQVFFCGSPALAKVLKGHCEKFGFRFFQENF
The nature of experiment [11]: A549 cell viability effects, profiling panel, calcein-AM fluorescence, 48 h, basal (AID 1162). Further: test concentration not given here. Particulars: higher = more signal.
Experiment [12] is described as follows: adipocyte viability effects, profiling panel, cell-based, 3T3-L1 adipocytes, calcein-AM fluorescence, 48 h, basal (AID 1163). Further: test concentration not given here. Particulars: 3T3-L1 adipocytes viability, higher = more signal.
Experiment [13] in a line: HepG2 cell viability effects, profiling panel, calcein-AM fluorescence, 48 h, basal (AID 1164). Further: test concentration not given here. Particulars: higher = more signal.
Experiment [14] is described as follows: MM1S cell viability effects, profiling panel, calcein-AM fluorescence, 48 h, basal (AID 1165).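 Further: viability of MM1S multiple myeloma cells under basal unstimulated conditions; test concentration not given here.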 Particulars: higher = more signal.
Experiment [15] in a line: basal RPMI8226 viability, no added stimulus, profiling panel, cell-based, calcein-AM fluorescence, 48 h, PK04 Diversity Set (AID 1166).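 Further: cells grown under basal conditions without added stimulus; test concentration not given here.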 Particulars: RPMI8226 myeloma viability, higher = more signal.
Experiment [16] can be described thus: basal HepG2 mitochondrial membrane potential changes, profiling panel, cell-based, JC-1 fluorescence, 24 h, 100 nL compound (AID 1167). Further: test concentration not given here. Particulars: higher = more signal.
Experiment [17] can be described thus: basal 3T3-L1 adipocyte mitochondrial potential changes, profiling panel, cell-based, JC-1 fluorescence, 3T3-L1 adipocytes, 24 h, 100 nL compound (AID 1168). Further: test concentration not given here. Particulars: JC-1 mitochondrial fluorescence, higher = more signal, called active from +8 up or from −8 down.
The nature of experiment [18]: basal RPMI8226 mitochondrial membrane potential changes, profiling panel, cell-based, JC-1 fluorescence, 24 h, 100 nL compound (AID 1169). Further: test concentration not given here. Particulars: RPMI8226 myeloma, JC-1 mitochondrial potential fluorescence, higher = more signal.
The nature of experiment [19]: basal MM1S mitochondrial membrane potential changes, profiling panel, cell-based, JC-1 fluorescence, 24 h, 100 nL compound (AID 1170). Further: test concentration not given here. Particulars: higher = more signal.
Experiment [20] is described as follows: A549 lung cancer cell viability effects, profiling panel, resazurin fluorescence, 24 h, PK04 Diversity Set (AID 1171). Further: test concentration not given here. Particulars: higher = more signal, called active from +8 up or from −8 down.

Activity calls are given as the source filed them.

Chain of NADPH oxidase 2 (Homo sapiens) (P04839 whole entry, looked up): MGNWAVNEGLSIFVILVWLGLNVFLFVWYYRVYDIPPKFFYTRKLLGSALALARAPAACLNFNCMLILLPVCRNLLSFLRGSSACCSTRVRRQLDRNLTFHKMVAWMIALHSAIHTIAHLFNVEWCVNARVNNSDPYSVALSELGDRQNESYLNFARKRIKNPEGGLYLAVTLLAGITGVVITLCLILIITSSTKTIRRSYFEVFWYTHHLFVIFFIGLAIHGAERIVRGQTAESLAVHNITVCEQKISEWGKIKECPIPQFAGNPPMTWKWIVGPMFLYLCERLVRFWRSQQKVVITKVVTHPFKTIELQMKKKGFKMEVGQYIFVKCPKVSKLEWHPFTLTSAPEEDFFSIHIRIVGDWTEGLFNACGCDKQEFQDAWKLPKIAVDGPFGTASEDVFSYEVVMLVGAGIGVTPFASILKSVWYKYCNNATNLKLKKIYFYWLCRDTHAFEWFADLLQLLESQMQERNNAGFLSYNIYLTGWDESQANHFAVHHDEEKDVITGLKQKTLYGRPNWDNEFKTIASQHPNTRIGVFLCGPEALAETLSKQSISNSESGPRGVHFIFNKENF

Take `OCCCC1=CC(c2ccc(CN3CCCC3)cc2)N(Cc2cccc(OC(F)(F)F)c2)CC1` (stereo not given): the z-score in [1] is -2.64 (inactive); in [3], 3.61 (inactive); in experiment [4], 0.935 (inactive); in [5] it was 0.524 (inactive); in experiment [6] it was 0.749 (inactive); in experiment [7], -0.791. For the same compound, the z-score was -5.61 (inactive) in [8]; -2.06 (inactive) in experiment [9]; -2.16 in [10]; -4.68 in experiment [11]; -0.267 in [12]; -4.99 in experiment [13]. Besides, the z-score in [14] was -3.3; in experiment [15] it was -3.83; in experiment [16] it was -0.125; in experiment [17] it was 0.367 (inactive); in experiment [18] it was -0.739; in [19] it was -2.38. For the same compound, the z-score in experiment [20] is 0.194 (inactive). Further, in experiment [2], the composite z-score was 0.286.
As for `C=C(CCCC)/C(=C/C[C@H](OC(=O)c1ccncc1)c1ccccc1OCCO)c1cc(C(=O)OC)ccc1OC`, the z-score in experiment [1] is 0.0839 (inactive); in experiment [3], 23.6 (active); in experiment [4], 6.35 (inactive); in experiment [5], 3.84 (inactive); in experiment [6], 1.44 (inactive); in experiment [7], -0.166. In addition, the z-score in [8] was 0.559 (inactive); in [9] it was -0.48 (inactive); in experiment [10], -1.67; in experiment [11], -0.0906; in [12], 0.503; in experiment [13], -0.629. In addition, the z-score in experiment [14] is -3.29; in experiment [15], -1.82; in experiment [16], 2.06; in [17], -0.292 (inactive); in [18] it was -0.262; in [19], 0.732. For the same compound, in experiment [20], the z-score is 0.613 (inactive). Besides, the composite z-score in experiment [2] worked out at 0.165.
On to `C[N+](C)(C)CCCCNC(=O)[C@H]1C[C@H]2C(=O)N[C@@H](Cc3ccccc3)C(=O)N2[C@H]1c1cccc(OCCO)c1`, for which the z-score in [1] was 0.0946 (inactive); in experiment [3], 5.34 (inactive); in experiment [4] it was 0.772 (inactive); in experiment [5], -0.835 (inactive); in experiment [6] it was 0.818 (inactive); in [7], 0.17. In addition, the z-score was -0.423 (inactive) in [8]; -0.824 (inactive) in [9]; -0.418 in [10]; -0.52 in experiment [11]; -0.878 in experiment [12]; -0.097 in experiment [13]. The z-score was 0.135 in experiment [14]; -0.748 in [15]; -0.559 in experiment [16]; -0.318 (inactive) in [17]; 0.0888 in experiment [18]; -0.4 in experiment [19]. For the same compound, the z-score in experiment [20] was -0.967 (inactive). The compound also returned a composite z-score in [2] of 0.186.
In the case of `C=CCC(OC(C)=O)[C@@H]1[C@@H](N(Cc2cccc3ccccc23)C(=O)Cc2ccc(OC)cc2)c2cc(OCCCO)ccc2N1C(=O)Cc1ccc2ccccc2c1` (stereo not given in full), the z-score was -0.504 (inactive) in experiment [1]; 2.18 (inactive) in [3]; 0.0026 (inactive) in experiment [4]; 1.42 (inactive) in experiment [5]; -0.0843 (inactive) in [6]; 0.909 in [7]. Moreover, the z-score in experiment [8] is -2.23 (inactive); in [9], -0.887 (inactive); in experiment [10] it was -1.91; in experiment [11], -0.105; in [12], 0.759; in experiment [13], -0.472. In addition, the z-score in experiment [14] is 0.0986; in [15] it was -1.36; in [16], 3; in experiment [17] it was -0.199 (inactive); in [18] it was -0.226; in experiment [19], 0.0724. Further, the z-score in experiment [20] is 0.719 (inactive). In addition, in experiment [2], the composite z-score is 0.285.
With `C=C(COC)C(=O)CC[C@@H](OC(=O)c1ccccc1-c1ccccc1C(=O)O)c1ccc(OCCO)cc1`, the z-score in experiment [1] is -0.172 (inactive); in experiment [3], 10.8 (active); in [4], 0.971 (inactive); in [5], 0.489 (inactive); in [6], 0.381 (inactive); in [7], -0.528. The z-score in experiment [8] is 0.849 (inactive); in experiment [9], -0.245 (inactive); in [10] it was -1.32; in experiment [11], -0.25; in experiment [12], 1.27; in experiment [13], -0.354. The z-score in [14] was -3.06; in [15] it was -0.414; in experiment [16], -1.05; in experiment [17], -0.144 (inactive); in experiment [18], -0.163; in [19], 0.0435. For the same compound, the z-score in experiment [20] is -0.205 (inactive). In experiment [2], the composite z-score worked out at 0.712.
With `CCOC(=O)C[C@H]1[C@H](OC(=O)c2ccccc2-c2ccccc2)[C@@H](NC(=O)C2CCCCC2)c2cc(OCCCO)ccc2N1C(=O)c1ccc2ccccc2n1`, the z-score is -0.899 (inactive) in [1]; 3.85 (inactive) in experiment [3]; 0.192 (inactive) in experiment [4]; -0.192 (inactive) in experiment [5]; 0.255 (inactive) in experiment [6]; -0.342 in experiment [7]. Also, the z-score in experiment [8] was 0.618 (inactive); in experiment [9] it was 1.23 (inactive); in experiment [10] it was 2.62; in [11], 0.448; in experiment [12], -0.87; in [13], 0.581. Moreover, the z-score is -0.742 in experiment [14]; -1.3 in experiment [15]; -0.28 in [16]; 1.19 (inactive) in [17]; -0.21 in experiment [18]; -0.621 in [19]. Moreover, the z-score in experiment [20] was -0.417 (inactive). In experiment [2], this compound gave a composite z-score of -0.167.
As to `NC(=O)N1C(=O)C2C(C1=O)C1C=C(CCCO)C2C(c2ccc(CN3CCCC3)cc2)N1Cc1cc2c(cc1Br)OCO2` (stereo not given), the z-score in experiment [1] was -0.272 (inactive); in [3], 1.69 (inactive); in experiment [4] it was 0.446 (inactive); in [5], 0.604 (inactive); in experiment [6], 0.211 (inactive); in experiment [7], 0.106. Besides, the z-score is -1.07 (inactive) in experiment [8]; 0.731 (inactive) in experiment [9]; 0.46 in experiment [10]; -1.05 in experiment [11]; 0.201 in [12]; -0.623 in experiment [13]. The z-score in experiment [14] is -0.0321; in experiment [15], 0.124; in experiment [16], -0.595; in experiment [17] it was -0.472 (inactive); in experiment [18], 0.159; in experiment [19], 0.322. Further, the z-score in experiment [20] is -0.855 (inactive). In experiment [2], this compound had a composite z-score of -0.276.
For the compound `C=C(/C(=C/C[C@@H](OC(C)=O)c1cccc(OCCO)c1)c1cnc2ccccc2c1)C(C)C`, the z-score in experiment [1] is 0.509 (inactive); in [3] it was 12.5 (active); in [4], 2.52 (inactive); in experiment [5] it was 1.24 (inactive); in experiment [6], 0.895 (inactive); in [7] it was 0.328. In addition, the z-score is -1.71 (inactive) in experiment [8]; -0.885 (inactive) in [9]; -1.73 in experiment [10]; 0.295 in [11]; 1.53 in experiment [12]; 0.224 in [13]. The z-score in [14] is -1.07; in experiment [15], -1.97; in experiment [16], -1.63; in experiment [17], -0.436 (inactive); in experiment [18], -0.533; in [19], 0.581. In addition, the z-score in [20] is -0.322 (inactive). In experiment [2], the composite z-score amounted to 0.0582.
In the case of `O=C(NCc1ccc(F)cc1)[C@H]1C[C@H]2C(=O)N3CCC[C@H]3C(=O)N2[C@H]1c1ccc(O)cc1`, the z-score in [1] is 1.84 (inactive); in experiment [3] it was 1.25 (inactive); in [4] it was -0.989 (inactive); in experiment [5], -3.27 (inactive); in experiment [6], -1.66 (inactive); in experiment [7], 0.505. Further, the z-score is -1.35 (inactive) in experiment [8]; -0.184 (inactive) in experiment [9]; 0.601 in experiment [10]; -0.965 in experiment [11]; 0.625 in experiment [12]; -0.647 in experiment [13]. The z-score in experiment [14] was -0.896; in [15], -0.625; in experiment [16], 0.552; in experiment [17] it was 0.811 (inactive); in experiment [18], 0.207; in experiment [19] it was -0.396. The z-score in experiment [20] is -0.0909 (inactive). Further, in [2], the composite z-score was -0.491.

Source of the values: PubChem BioAssay.
